Holding throughout (design): scale not given: direction of the effect not stated beside the values
Test [1] deals with Protein translocase subunit SecA (Escherichia coli (strain K12)) (UniProt P10408). The test can be described thus: Assay to Identify E. coli SecA ATPase Inhibitors. Format: functional. Particulars: 30 µM.
In test [2] the target is T1, Ubiquitin-activating enzyme e1, putative (Leishmania donovani (strain BPK282A1)) (UniProt E9BSI1).
T1 sequence (whole entry): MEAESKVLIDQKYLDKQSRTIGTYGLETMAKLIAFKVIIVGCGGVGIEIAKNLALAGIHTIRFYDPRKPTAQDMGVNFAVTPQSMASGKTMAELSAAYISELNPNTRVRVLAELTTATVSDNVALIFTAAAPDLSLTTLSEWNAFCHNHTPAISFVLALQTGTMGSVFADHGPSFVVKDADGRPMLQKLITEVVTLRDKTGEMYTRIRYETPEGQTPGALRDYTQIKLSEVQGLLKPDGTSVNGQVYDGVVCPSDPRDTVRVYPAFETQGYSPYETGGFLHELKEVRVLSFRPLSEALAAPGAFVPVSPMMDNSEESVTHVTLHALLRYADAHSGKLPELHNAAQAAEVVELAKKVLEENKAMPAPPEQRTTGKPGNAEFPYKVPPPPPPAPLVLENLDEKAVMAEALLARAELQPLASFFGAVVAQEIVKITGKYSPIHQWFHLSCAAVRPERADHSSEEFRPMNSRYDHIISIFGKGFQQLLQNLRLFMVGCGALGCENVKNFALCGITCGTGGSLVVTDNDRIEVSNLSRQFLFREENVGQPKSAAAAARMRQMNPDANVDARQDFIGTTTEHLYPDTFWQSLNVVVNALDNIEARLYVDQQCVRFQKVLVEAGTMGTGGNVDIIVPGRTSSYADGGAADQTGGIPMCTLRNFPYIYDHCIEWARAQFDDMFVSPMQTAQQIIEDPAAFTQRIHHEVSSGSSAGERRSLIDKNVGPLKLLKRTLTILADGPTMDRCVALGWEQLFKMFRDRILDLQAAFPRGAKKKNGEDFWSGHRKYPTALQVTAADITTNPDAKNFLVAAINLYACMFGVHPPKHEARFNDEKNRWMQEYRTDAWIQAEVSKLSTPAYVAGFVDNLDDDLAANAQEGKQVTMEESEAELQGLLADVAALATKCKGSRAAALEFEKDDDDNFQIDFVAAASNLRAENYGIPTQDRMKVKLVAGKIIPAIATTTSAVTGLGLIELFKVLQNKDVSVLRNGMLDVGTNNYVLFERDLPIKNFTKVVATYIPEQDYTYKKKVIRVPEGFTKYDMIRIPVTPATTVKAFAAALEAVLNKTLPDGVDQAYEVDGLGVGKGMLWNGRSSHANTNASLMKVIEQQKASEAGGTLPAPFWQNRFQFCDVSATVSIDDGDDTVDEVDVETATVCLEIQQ
The test can be described thus: Leishmania donovani Ubiquitin Activating Enzyme (LdE1). Particulars: 30 µM. Format: functional.

The target of test [3] is AMP-activated protein kinase, AMPK (Homo sapiens) (UniProt P54646+O43741+P54619+Q9UGJ0+Q9Y478+Q13131+Q9UGI9). The test can be described thus: AMP-dependent Kinase enzyme assay. An in vitro enzyme assay that detects ADP turnover that is directly proportional to AMPK activity. This uses naive AMPK that is activated during the assay with MK-8722. Format: functional. Particulars: 30 µM.

For test [4], the target named is Sialic acid-binding Ig-like lectin 9 (Homo sapiens) (UniProt Q9Y336). Briefly: Hs-Siglec9 ALPHAscreen SOP 20170721. Particulars: 10 µM. On the technique in general: Bead proximity is the source of the signal in Alpha formats.
Chain of Sialic acid-binding Ig-like lectin 9 (Homo sapiens) (Q9Y336 whole entry): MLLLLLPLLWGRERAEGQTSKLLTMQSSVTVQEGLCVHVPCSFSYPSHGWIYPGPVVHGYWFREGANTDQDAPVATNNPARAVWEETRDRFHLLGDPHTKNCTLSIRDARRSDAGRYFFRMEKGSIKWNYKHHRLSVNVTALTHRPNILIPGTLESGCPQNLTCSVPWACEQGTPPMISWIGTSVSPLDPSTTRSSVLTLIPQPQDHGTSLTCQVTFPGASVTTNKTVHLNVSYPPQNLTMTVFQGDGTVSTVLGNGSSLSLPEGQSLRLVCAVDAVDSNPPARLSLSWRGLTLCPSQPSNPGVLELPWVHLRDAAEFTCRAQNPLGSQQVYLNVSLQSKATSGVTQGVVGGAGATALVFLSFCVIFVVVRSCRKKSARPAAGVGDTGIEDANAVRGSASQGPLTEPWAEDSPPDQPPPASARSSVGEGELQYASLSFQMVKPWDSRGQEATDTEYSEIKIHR
The subject of a further test is Trypanosoma cruzi. Briefly: Trypanosoma cruzi phosphomannomutase and mannose-1-phosphate guanylyltransferase assay. Format: functional. The note with it: 10 µM.
Test [5] deals with T2, Arginase-2, mitochondrial (Homo sapiens) (UniProt P78540).
T2 sequence (whole entry): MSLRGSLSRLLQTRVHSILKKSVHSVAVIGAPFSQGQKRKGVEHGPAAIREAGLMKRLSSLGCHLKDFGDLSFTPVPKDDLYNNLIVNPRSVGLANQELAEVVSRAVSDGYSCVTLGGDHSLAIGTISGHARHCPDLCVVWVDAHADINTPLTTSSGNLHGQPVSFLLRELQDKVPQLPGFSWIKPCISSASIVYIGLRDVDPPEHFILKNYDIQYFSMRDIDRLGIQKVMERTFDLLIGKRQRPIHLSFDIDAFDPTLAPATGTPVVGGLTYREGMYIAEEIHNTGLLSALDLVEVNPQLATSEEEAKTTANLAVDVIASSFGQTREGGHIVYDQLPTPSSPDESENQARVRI
Briefly: in vitro enzyme assay to detect the production of urea directly proportional to the activity of Arginase II. Note: in the data most compounds retested in dose-response had high values. The note with it: 33.3 µM. Format: functional.

Test [6] has as its target T3, Proteasome subunit beta (Trypanosoma cruzi) (UniProt O96673).
T3 sequence (whole entry): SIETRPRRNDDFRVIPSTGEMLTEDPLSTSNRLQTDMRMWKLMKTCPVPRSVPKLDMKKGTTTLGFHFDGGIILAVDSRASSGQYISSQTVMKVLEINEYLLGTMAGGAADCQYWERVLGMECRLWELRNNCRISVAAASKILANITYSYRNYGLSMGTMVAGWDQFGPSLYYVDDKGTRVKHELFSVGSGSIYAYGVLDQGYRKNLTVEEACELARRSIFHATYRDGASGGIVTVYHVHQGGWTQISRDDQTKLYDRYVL
The test can be described thus: Trypanosoma cruzi proteasome chymotrypsin-like activity (TcProtChymo) assay. Note: in the data most compounds retested in dose-response had high values. Format: functional. Particulars: 9.37 µM.

The next test is filed under the species Homo sapiens. The test can be described thus: To identify inhibition of the IFN signalling (Jak-Stat) pathway via expression of an eGFP reporter gene under the control of an IFN-stimulated response element (ISRE) containing MxA promoter. Format: functional. Particulars: 30 µM. For orientation: A reporter such as luciferase makes a cellular process visible.

The target in test [7] is T4, Tyrosyl-tRNA synthetase, putative (Trypanosoma cruzi (strain CL Brener)) (UniProt Q4DSP6).
T4 sequence (whole entry): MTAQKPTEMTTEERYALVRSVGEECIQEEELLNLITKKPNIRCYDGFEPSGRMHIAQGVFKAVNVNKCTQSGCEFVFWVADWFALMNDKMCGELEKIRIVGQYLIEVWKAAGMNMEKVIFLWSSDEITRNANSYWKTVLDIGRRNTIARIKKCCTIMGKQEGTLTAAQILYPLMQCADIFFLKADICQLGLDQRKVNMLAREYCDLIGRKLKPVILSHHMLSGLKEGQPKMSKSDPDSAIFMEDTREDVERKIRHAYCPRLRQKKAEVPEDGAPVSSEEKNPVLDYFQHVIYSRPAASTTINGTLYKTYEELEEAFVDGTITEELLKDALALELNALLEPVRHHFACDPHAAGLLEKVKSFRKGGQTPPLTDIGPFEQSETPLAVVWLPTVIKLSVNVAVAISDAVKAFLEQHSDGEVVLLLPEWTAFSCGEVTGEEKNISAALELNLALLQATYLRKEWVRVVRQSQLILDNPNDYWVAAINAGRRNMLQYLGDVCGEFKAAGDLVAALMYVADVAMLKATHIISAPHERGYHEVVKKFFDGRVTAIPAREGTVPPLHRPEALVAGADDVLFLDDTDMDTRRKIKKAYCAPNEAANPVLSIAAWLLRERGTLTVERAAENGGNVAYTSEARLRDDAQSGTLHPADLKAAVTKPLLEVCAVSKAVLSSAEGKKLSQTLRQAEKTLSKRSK
The test can be described thus: Trypanosoma cruzi tyrosyl tRNA synthetase (TcYRS) _High Tyrosine SOP. Note: in the data most compounds retested in dose-response had high values. Format: functional. Particulars: 30 µM.

In test [8] the target is T4, Tyrosyl-tRNA synthetase, putative (Trypanosoma cruzi (strain CL Brener)). The test can be described thus: Trypanosoma cruzi tyrosyl tRNA synthetase (TcYRS) SOP. Format: functional. The note with it: 30 µM.
Test [9] has as its target Chromo domain-containing protein 1 (Saccharomyces cerevisiae (strain ATCC 204508 / S288c) (Baker's yeast)) (UniProt P32657). Briefly: ScCHD-1 Enzyme Inhibition Assay. Note: in the data most compounds retested in dose-response had high values. Format: functional. Particulars: 30 µM.

For some assays here: Potency and affinity values are given separately.

Chain of Protein translocase subunit SecA (Escherichia coli (strain K12)) (P10408 whole entry): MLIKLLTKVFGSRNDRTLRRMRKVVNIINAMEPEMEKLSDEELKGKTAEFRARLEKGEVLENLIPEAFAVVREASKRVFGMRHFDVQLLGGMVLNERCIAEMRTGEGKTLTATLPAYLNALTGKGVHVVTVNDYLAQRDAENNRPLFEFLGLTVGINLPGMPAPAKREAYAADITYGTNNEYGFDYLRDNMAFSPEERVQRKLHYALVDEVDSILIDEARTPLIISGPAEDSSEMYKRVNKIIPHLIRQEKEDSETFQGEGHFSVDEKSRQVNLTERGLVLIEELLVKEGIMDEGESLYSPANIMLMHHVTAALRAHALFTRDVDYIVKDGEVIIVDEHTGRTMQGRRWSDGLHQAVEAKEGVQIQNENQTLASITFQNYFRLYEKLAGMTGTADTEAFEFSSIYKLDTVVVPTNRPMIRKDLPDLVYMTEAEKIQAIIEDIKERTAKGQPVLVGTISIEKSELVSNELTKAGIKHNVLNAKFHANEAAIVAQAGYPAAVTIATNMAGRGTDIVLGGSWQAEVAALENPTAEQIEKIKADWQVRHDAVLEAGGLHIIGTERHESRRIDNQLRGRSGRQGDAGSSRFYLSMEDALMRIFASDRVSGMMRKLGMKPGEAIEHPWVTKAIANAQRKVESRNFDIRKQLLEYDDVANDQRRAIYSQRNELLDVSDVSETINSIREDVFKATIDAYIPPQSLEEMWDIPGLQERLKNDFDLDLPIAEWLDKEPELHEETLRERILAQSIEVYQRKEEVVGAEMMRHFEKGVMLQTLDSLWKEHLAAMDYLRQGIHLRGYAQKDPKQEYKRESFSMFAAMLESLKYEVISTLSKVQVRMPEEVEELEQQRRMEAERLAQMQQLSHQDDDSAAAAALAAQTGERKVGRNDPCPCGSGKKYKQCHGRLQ
Chain of Chromo domain-containing protein 1 (Saccharomyces cerevisiae (strain ATCC 204508 / S288c) (Baker's yeast)) (P32657 whole entry, the tested form may be a part): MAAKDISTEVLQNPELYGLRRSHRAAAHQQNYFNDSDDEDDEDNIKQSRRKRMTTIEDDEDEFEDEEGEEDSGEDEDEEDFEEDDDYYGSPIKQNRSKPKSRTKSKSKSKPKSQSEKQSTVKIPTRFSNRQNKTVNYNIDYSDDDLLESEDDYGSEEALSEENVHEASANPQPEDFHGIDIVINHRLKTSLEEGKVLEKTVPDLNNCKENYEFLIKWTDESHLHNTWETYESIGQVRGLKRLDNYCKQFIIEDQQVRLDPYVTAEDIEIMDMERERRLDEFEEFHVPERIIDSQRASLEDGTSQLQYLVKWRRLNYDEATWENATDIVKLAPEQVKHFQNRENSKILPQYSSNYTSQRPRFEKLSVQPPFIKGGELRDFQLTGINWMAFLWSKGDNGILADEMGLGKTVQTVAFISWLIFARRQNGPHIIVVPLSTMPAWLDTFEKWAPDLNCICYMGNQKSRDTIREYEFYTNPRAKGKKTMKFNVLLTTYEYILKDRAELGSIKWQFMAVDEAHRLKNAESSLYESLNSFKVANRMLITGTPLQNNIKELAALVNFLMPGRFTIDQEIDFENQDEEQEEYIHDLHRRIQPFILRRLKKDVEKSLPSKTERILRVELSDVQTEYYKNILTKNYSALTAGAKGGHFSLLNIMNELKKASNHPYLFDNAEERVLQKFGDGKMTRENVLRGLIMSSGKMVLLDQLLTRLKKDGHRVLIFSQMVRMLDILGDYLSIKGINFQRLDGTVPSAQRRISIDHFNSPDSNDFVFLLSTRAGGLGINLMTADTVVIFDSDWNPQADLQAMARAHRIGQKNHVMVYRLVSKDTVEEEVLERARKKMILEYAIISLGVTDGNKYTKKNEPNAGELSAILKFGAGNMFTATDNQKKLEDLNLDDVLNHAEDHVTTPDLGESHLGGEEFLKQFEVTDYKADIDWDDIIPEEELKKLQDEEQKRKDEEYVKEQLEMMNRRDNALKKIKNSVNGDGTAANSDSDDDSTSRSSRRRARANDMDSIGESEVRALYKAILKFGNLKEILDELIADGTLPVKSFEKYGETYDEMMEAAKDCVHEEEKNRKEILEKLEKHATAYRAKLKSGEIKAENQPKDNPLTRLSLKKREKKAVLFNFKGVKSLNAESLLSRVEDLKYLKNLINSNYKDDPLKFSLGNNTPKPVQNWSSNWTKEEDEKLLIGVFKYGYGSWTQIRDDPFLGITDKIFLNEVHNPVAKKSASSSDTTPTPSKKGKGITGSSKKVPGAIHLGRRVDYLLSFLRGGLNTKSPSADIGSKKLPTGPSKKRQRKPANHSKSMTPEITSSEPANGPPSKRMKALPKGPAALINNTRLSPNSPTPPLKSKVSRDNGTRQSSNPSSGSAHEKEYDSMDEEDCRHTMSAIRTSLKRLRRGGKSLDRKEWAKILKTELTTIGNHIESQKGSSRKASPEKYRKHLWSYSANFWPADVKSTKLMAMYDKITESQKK

For the compound `COC[C@H]1CCC[C@]12CN(C(=O)NCc1ccccc1)CCO2`, the Percent Effect in test [1] was -5%; in [2], 20%; in [3], -4.55%; in [4] it was 9.51%; with Trypanosoma cruzi it was 2.75%; in [5] it was -7.22%. Also, the Percent Effect in [6] is 13.5%; in the test filed under Homo sapiens, 2.52%; in [7], 3.17%; in test [8], 10.3%; in [9], -9.21%.
On to `CCOCCNc1nc(C2CCCC2)nc2c1cnn2C`, for which the Percent Effect is -4.35% in test [1]; 2.74% in test [2]; 6.03% in test [3]; -4.4% in [4]; 0.588% in the test on Trypanosoma cruzi; 2.73% in test [5]. The Percent Effect was found to be 1.6% in [6]; 17.1% in the test filed under Homo sapiens; 1.07% in test [7]; 5% in test [8]; 2.02% in [9].
As to `CNC(=O)c1ccc(C(=O)N2CCCC(n3cc(C)cn3)C2)cn1` (stereo not given), the Percent Effect in [1] is -7.4%; in test [2], 26%; in test [3] it was -0.148%; in test [4], 5.41%; in the test on Trypanosoma cruzi it was 9.18%; in [5], 3.56%. Also, the Percent Effect is 12% in [6]; 26.2% in the test listed under Homo sapiens; 9.71% in test [7]; 26.8% in [8]; -11.2% in [9].
For `Cc1nnc2n1CCN(C(=O)c1cn(-c3ccccc3Cl)nn1)C2`, the Percent Effect in test [1] was -5.44%; in test [2] it was 8.22%; in test [3], -1.29%; in [4] it was 1.29%; in the test with Trypanosoma cruzi it was 0.992%; in test [5], -2.79%. Moreover, the Percent Effect in test [6] was 6.25%; in the test filed under Homo sapiens, 0.99%; in test [7], 7.29%; in test [8], 16.1%; in test [9], -2.71%.
For the compound `O=C(Cc1cccc(F)c1)NCCNCc1cccc(O)c1`, the Percent Effect in test [1] was -1.42%; in test [2], -5.2%; in [3], 13.5%; in test [4], 6.95%; in the test on Trypanosoma cruzi, 0.749%; in [5] it was 3.56%. Also, the Percent Effect in test [6] is -0.169%; in the test listed under Homo sapiens, 3.07%; in test [7], 8.74%; in test [8] it was 12.2%; in [9], -4.75%.
Take `CC(CNC(=O)Nc1cn[nH]c1)N1CCOCC1` (stereo not given): the Percent Effect was -0.592% in test [1]; 13% in test [2]; 1.69% in test [3]; -6.2% in [4]; -3.04% with Trypanosoma cruzi; 6.53% in [5]. For the same compound, the Percent Effect was 15.9% in test [6]; 25% in the test filed under Homo sapiens; 7.62% in [7]; 18.8% in test [8]; -18.5% in [9].
With `CCOc1ccc(NC(=O)CN2CCN(c3nccn3C)CC2)cc1`, the Percent Effect in [1] is 0.133%; in test [2], 10.4%; in test [3] it was 0.177%; in [4], -1.93%; with Trypanosoma cruzi it was 7.79%; in test [5], -3.23%. Besides, the Percent Effect was 15.5% in [6]; -6.28% in the test listed under Homo sapiens; 9.52% in test [7]; 14.1% in [8]; -9% in test [9].
Turning to `O=C(NCc1ccccn1)[C@@H]1COC[C@H]2CN(C3CCOCC3)C[C@H]21`, the Percent Effect in [1] is 4.15%; in test [2], 8.11%; in test [3] it was 9.79%; in test [4], -14%; in the test on Trypanosoma cruzi, -7.33%; in test [5], 4.78%. Moreover, the Percent Effect is 12.7% in test [6]; 11.2% in the test filed under Homo sapiens; 5.41% in test [7]; 10.3% in [8]; -2.43% in test [9].
Regarding `COc1ccccc1CC(=O)N1CCC(NCc2cc[nH]c2)CC1`, the Percent Effect in test [1] was -0.99%; in [2] it was 18.9%; in [3], -7.09%; in test [4], -3.31%; in the test on Trypanosoma cruzi, 4.92%; in test [5], 5.36%. The Percent Effect in test [6] is 16.3%; in the test listed under Homo sapiens it was 5.88%; in test [7] it was 11.9%; in test [8], 23.2%; in [9], -7.56%.
On to `CCS(=O)(=O)c1ccccc1C(=O)NCc1ccnc(N(C)C)c1`, for which the Percent Effect in test [1] is -2.2%; in test [2], 28.6%; in [3], -10.1%; in [4] it was 2.33%; in the test on Trypanosoma cruzi, 2.62%; in test [5] it was 4.27%. In addition, the Percent Effect in test [6] was 14%; in the test listed under Homo sapiens, 4.01%; in [7], 9.71%; in test [8] it was 24.4%; in test [9], -10.5%.

The record behind these values is ChEMBL document CHEMBL3988442, “University of Dundee, Small-Polar-MMV Screening Library” (2021).
